This passage reports binding signal results from PMC7862700, “An all-to-all approach to the identification of sequence-specific readers for epigenetic DNA modifications on cytosine”.

Common to all, as to test: DAPPL (digital affinity profiling via proximity ligation, sequencing); 10 mM Tris-HCl pH 7.5, 50 mM NaCl, 1 mM DTT, 4% glycerol, room temperature, 30 min; GST-TFs on glutathione beads, 16-mer random dsDNA library, 0.1% formaldehyde crosslink after washing; high values mean tight binding
Assay [1] deals with T1, FEV (Homo sapiens, UniProt Q99581 1-238).
T1 sequence: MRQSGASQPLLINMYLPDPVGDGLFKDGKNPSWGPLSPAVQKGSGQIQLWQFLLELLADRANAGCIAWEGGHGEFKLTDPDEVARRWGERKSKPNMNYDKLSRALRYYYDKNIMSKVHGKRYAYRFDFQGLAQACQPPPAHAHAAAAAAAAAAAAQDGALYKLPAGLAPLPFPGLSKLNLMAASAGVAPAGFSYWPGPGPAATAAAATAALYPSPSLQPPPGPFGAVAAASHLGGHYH
As to conditions: protein: recombinant; tags: N-terminal GST; dsDNA, one strand shown. The method in brief: (§1)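 Human transcription factors carrying a GST fusion were produced in yeast, bound to glutathione beads, tagged with DNA barcodes and pooled together with a tag-only sample. Each pool was held with 200 nmole of a random double-stranded 16-mer DNA library in Tris/NaCl/DTT/glycerol buffer for 30 min at room temperature, then washed, crosslinked in 0.1% formaldehyde, proximity-ligated with BsaI/T4 ligase (1 h, 37 °C), PCR-amplified and sequenced on an Illumina NextSeq500. Binding signal is the read frequency of each hexamer for a given factor divided by its frequency in the tag-only sample.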

The target in assay [2] is ETV5 (Homo sapiens, UniProt P41161 1-510). As to conditions: protein: recombinant; tags: N-terminal GST; dsDNA, one strand shown. An outline of the steps: as §1
In assay [3] the target is HSF1 (Homo sapiens, UniProt Q00613 1-529). As to conditions: protein: recombinant; tags: N-terminal GST; chain copies: 3; dsDNA, one strand shown. The method in brief: as §1
In assay [4] the target is T2, SPIC (Homo sapiens, UniProt Q8N5J4 1-248).
T2 sequence: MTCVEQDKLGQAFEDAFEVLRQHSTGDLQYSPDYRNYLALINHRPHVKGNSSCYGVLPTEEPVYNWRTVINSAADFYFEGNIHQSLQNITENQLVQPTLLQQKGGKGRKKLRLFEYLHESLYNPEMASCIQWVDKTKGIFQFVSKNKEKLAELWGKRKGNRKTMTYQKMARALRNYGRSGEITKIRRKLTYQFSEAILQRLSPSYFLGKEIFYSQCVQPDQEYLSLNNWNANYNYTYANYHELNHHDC
As to conditions: protein: recombinant; tags: N-terminal GST; dsDNA, one strand shown. An outline of the steps:
as §1

Assay [5] addresses ELF4 (Homo sapiens, UniProt Q99607 1-663). As to conditions: protein: recombinant; tags: N-terminal GST; dsDNA, one strand shown. The method in brief:
as §1

For assay [6], the target named is T3, ELK4 (Homo sapiens, UniProt P28324-2 1-405).
T3 sequence: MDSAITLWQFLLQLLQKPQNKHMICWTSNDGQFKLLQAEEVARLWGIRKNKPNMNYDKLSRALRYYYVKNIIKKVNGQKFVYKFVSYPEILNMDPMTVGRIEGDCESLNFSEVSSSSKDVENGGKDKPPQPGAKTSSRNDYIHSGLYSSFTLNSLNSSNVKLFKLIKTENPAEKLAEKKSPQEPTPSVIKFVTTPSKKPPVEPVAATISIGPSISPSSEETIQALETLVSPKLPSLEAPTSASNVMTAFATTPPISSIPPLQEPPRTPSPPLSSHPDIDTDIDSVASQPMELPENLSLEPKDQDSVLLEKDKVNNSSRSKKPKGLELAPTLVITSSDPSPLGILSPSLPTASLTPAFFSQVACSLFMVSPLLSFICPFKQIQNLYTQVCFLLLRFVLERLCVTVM
As to conditions: protein: recombinant; tags: N-terminal GST; dsDNA, one strand shown. The method in brief:
as §1

The target of assay [7] is T4, ETV2 (Homo sapiens, UniProt O00321 1-342).
T4 sequence: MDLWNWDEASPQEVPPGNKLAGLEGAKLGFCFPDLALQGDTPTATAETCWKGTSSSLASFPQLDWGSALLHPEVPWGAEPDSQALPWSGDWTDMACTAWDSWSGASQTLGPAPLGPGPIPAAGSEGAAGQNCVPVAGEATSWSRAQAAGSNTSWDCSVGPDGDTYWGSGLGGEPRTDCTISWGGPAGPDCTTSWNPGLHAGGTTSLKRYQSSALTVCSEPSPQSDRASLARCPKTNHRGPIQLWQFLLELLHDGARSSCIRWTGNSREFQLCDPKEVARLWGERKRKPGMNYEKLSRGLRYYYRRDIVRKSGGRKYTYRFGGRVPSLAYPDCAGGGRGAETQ
As to conditions: protein: recombinant; tags: N-terminal GST; dsDNA, one strand shown. An outline of the steps:
as §1

The target in assay [8] is T5, ELF3 (Homo sapiens, UniProt P78545 1-371).
T5 sequence: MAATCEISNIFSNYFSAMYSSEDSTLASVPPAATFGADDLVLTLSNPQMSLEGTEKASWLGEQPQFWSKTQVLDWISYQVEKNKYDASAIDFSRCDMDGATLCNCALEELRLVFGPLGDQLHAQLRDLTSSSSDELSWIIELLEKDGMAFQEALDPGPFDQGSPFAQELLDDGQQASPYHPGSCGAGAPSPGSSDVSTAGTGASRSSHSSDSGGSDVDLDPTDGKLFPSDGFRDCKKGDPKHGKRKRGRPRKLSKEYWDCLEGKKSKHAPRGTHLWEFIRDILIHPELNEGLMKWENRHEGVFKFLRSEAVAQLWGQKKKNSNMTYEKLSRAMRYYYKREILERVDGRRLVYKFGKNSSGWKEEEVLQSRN
As to conditions: protein: recombinant; tags: N-terminal GST; dsDNA, one strand shown. An outline of the steps:
as §1

Assay [9] has as its target CRX (Homo sapiens, UniProt O43186 1-299). As to conditions: protein: recombinant; tags: N-terminal GST; dsDNA, one strand shown. An outline of the steps:
as §1

Assay [10] concerns the target ETV1 (Homo sapiens, UniProt P50549 1-477). As to conditions: protein: recombinant; tags: N-terminal GST; dsDNA, one strand shown. An outline of the steps:
as §1

Assay [11] addresses T6, ERF (Homo sapiens, UniProt P50548 1-548).
T6 sequence: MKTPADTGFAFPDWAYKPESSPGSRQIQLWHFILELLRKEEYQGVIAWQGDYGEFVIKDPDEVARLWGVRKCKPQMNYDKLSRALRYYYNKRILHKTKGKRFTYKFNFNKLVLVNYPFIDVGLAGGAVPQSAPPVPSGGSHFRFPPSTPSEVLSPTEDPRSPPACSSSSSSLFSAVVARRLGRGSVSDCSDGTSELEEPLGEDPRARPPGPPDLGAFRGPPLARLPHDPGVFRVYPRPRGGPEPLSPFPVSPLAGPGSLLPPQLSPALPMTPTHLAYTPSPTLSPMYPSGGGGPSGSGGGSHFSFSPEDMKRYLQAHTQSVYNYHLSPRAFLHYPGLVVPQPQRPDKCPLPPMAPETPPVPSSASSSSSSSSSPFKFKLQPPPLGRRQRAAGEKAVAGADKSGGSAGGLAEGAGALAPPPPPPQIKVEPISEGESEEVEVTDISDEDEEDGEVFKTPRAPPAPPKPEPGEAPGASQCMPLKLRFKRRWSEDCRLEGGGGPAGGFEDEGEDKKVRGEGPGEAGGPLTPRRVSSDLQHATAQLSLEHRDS
As to conditions: protein: recombinant; tags: N-terminal GST; dsDNA, one strand shown. The method in brief:
as §1

The target in assay [12] is T7, ETV3L (Homo sapiens, UniProt Q6ZN32 1-361).
T7 sequence: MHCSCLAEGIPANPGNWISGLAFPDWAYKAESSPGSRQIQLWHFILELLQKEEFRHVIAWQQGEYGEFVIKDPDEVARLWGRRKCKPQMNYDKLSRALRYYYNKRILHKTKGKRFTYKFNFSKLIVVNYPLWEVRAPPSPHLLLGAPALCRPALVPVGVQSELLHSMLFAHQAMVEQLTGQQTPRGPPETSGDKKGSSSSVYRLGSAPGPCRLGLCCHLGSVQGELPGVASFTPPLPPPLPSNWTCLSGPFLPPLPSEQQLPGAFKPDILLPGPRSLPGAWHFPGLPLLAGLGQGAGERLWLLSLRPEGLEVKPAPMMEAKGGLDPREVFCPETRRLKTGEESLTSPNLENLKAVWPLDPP
As to conditions: protein: recombinant; tags: N-terminal GST; dsDNA, one strand shown. The method in brief:
as §1

In assay [13] the target is T8, ETS2 (Homo sapiens, UniProt P15036 1-469).
T8 sequence: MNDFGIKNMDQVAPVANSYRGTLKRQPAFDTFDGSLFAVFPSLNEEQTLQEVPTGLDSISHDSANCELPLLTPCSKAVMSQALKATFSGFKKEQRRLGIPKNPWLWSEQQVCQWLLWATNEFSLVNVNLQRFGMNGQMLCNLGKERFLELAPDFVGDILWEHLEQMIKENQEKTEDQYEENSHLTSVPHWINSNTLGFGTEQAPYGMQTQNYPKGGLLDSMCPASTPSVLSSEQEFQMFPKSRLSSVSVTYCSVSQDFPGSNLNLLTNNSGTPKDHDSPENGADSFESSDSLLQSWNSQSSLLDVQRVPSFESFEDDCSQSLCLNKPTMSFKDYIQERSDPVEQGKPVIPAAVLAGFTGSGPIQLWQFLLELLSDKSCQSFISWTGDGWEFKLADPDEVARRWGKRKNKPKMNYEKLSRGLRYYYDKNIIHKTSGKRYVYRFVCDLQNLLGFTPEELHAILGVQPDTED
As to conditions: protein: recombinant; tags: N-terminal GST; dsDNA, one strand shown. The method in brief:
as §1

Assay [14] has as its target T9, SPDEF (Homo sapiens, UniProt O95238 1-335).
T9 sequence: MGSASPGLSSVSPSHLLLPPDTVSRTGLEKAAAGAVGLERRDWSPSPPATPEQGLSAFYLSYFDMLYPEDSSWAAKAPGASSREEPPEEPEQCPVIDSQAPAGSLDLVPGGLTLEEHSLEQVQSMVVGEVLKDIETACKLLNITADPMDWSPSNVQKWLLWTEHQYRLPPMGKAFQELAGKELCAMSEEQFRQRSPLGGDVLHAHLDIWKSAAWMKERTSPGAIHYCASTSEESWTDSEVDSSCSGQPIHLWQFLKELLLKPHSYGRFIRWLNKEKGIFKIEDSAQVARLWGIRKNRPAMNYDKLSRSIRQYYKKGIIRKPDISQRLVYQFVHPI
As to conditions: protein: recombinant; tags: N-terminal GST; dsDNA, one strand shown. An outline of the steps: as §1

Assay [15] concerns the target T10, ETV7 (Homo sapiens, UniProt Q9Y603 1-341).
T10 sequence: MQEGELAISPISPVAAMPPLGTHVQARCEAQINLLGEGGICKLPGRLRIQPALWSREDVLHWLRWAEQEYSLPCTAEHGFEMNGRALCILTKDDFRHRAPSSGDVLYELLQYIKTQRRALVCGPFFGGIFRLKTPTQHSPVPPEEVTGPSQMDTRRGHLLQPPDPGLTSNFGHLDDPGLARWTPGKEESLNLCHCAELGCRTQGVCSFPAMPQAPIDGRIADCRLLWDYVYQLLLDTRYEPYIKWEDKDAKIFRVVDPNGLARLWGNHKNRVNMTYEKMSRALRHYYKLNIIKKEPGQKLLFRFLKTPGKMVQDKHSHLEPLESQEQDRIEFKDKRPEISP
As to conditions: protein: recombinant; tags: N-terminal GST; dsDNA, one strand shown. An outline of the steps:
as §1

The target in assay [16] is T11, ELF5 (Homo sapiens, UniProt Q9UKW6-2 1-255).
T11 sequence: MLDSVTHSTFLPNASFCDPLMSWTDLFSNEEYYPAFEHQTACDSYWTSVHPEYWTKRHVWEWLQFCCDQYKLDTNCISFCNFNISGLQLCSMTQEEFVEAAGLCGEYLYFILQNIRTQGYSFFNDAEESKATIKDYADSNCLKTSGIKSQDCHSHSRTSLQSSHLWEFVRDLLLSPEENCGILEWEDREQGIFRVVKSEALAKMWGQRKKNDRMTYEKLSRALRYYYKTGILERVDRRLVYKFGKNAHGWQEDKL
As to conditions: protein: recombinant; tags: N-terminal GST; dsDNA, one strand shown. An outline of the steps: as §1

For assay [17], the target named is T12, ETV3 (Homo sapiens, UniProt P41162-2 1-143).
T12 sequence: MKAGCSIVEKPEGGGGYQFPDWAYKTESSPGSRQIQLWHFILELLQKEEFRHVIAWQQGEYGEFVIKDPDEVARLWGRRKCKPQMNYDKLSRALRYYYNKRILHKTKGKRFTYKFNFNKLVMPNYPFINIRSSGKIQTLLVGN
As to conditions: protein: recombinant; tags: N-terminal GST; dsDNA, one strand shown. An outline of the steps:
as §1

Assay [18] deals with ETV6 (Homo sapiens, UniProt P41212 1-452). As to conditions: protein: recombinant; tags: N-terminal GST; dsDNA, one strand shown. The method in brief: as §1
ETV6, sequence (P41212 whole entry): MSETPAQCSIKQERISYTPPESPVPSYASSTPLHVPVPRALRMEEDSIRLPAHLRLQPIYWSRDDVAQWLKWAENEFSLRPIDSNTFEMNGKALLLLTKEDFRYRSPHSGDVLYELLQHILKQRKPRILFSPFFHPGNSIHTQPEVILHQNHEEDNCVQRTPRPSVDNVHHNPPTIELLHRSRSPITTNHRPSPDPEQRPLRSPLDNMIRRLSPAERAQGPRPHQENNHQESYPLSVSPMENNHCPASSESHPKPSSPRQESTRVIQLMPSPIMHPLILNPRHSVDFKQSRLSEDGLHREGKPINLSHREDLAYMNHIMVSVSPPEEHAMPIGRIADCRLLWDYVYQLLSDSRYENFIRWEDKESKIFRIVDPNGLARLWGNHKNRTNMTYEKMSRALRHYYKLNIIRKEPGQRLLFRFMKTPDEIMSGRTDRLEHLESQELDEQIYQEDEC

ELF4, sequence (Q99607 whole entry): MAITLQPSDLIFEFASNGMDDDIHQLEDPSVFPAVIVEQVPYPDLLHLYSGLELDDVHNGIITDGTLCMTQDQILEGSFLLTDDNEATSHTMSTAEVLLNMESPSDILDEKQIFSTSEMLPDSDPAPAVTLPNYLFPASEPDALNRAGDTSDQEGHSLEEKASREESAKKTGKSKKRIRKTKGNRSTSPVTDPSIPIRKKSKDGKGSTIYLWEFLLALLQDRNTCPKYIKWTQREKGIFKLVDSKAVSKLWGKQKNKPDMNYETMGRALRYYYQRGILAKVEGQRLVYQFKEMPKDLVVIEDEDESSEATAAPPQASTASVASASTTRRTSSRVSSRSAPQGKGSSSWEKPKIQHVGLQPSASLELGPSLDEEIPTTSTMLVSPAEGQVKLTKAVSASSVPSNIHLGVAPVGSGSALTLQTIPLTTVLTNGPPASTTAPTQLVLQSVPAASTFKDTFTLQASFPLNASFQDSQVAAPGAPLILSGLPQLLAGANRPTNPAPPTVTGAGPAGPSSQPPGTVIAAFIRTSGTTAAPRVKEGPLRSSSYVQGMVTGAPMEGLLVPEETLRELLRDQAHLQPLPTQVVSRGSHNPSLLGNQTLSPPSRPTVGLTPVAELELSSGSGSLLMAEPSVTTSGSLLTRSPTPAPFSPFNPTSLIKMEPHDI
ETV1, sequence (P50549 whole entry): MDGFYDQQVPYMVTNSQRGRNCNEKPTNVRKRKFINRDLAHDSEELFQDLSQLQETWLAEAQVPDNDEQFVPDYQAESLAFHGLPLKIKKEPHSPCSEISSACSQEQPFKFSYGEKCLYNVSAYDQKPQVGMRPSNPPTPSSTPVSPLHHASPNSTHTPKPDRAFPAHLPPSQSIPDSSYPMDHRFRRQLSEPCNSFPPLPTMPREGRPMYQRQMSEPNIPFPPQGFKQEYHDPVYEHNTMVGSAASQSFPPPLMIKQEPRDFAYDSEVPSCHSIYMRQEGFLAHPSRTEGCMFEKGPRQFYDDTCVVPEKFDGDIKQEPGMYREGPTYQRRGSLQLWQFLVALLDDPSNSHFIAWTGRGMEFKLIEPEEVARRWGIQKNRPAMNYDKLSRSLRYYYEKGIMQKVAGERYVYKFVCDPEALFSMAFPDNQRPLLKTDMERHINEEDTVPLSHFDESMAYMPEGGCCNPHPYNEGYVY
HSF1, sequence (Q00613 whole entry): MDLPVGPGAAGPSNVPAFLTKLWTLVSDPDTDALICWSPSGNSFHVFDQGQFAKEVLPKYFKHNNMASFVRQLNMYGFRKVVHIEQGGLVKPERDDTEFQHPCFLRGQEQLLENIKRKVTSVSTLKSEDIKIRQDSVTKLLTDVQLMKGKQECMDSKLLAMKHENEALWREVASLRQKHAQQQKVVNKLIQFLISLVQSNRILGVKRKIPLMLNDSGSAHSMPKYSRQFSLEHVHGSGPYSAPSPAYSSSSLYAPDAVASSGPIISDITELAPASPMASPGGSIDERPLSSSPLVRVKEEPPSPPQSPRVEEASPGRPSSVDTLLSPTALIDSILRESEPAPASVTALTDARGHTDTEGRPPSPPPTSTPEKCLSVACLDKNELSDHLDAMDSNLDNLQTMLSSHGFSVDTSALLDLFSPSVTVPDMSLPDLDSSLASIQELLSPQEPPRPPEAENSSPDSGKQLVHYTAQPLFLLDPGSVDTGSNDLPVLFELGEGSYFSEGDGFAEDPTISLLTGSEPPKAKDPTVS
ETV5, sequence (P41161 whole entry): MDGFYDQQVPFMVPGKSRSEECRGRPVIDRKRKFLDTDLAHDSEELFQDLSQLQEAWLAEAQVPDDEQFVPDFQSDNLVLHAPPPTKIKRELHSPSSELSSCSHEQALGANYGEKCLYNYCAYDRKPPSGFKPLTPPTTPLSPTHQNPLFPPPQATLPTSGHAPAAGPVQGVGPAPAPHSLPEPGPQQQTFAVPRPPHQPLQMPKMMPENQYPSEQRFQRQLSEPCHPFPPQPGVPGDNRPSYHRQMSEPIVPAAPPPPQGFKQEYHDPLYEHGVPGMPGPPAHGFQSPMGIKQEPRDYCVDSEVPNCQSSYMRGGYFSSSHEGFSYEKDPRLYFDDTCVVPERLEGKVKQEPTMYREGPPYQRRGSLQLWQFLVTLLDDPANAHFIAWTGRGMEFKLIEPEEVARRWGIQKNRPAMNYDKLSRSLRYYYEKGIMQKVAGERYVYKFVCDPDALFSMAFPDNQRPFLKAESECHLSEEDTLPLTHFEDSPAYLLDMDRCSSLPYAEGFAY
CRX, sequence (O43186 whole entry): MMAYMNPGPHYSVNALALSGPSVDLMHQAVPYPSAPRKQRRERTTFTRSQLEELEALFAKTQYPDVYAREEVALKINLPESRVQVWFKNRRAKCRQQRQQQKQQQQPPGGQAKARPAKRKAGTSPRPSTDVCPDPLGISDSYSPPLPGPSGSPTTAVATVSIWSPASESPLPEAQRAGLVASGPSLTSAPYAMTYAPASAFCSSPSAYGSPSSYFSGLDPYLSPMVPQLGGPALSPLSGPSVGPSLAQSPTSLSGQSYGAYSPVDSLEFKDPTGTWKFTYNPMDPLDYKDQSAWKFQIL

Regarding GAACCT, the binding signal is 1.03 fold enrichment (6-mer frequency, TF over GST control) in assay [1]; 1.1 fold enrichment (6-mer frequency, TF over GST control) in assay [2]; 1.45 fold enrichment (6-mer frequency, TF over GST control) in assay [3]; 1.09 fold enrichment (6-mer frequency, TF over GST control) in assay [4]; 1.17 fold enrichment (6-mer frequency, TF over GST control) in assay [5]; 1.07 fold enrichment (6-mer frequency, TF over GST control) in [6]. For the same sequence, the binding signal in assay [7] was 1.25 fold enrichment (6-mer frequency, TF over GST control); in assay [8] it was 1.15 fold enrichment (6-mer frequency, TF over GST control); in assay [9], 1.06 fold enrichment (6-mer frequency, TF over GST control); in [10], 1.05 fold enrichment (6-mer frequency, TF over GST control); in [11], 1.04 fold enrichment (6-mer frequency, TF over GST control); in assay [12] it was 1.18 fold enrichment (6-mer frequency, TF over GST control). For the same sequence, the binding signal was 1.14 fold enrichment (6-mer frequency, TF over GST control) in [13]; 1.08 fold enrichment (6-mer frequency, TF over GST control) in assay [14]; 1.19 fold enrichment (6-mer frequency, TF over GST control) in assay [15]; 1.03 fold enrichment (6-mer frequency, TF over GST control) in [16]; 1.1 fold enrichment (6-mer frequency, TF over GST control) in [17]; 1.03 fold enrichment (6-mer frequency, TF over GST control) in assay [18].
